Compound activity from PubChem BioAssay.
Shown are actives, neighbours in structure and some others; about 2.4% of the full set was active somewhere.
SENP8 block-1 = SENP8 protease inhibition; Q96LD8; purified SENP8, Z-RLRGG-aminoluciferin cleavage, luminescence; inhibition, % at 10 µM; actives 1.2% (n = 330,000); AID 2540; in the data active = inhibition above about 50%
Platelet DG rel = modulates dense granule release in human platelets; human platelet-rich plasma, SFLLRN dense granule ATP release, luminescence; actives 0.22% (n = 300,000); inhibition, %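 (compounds screened at 7.5 µM in platelet-rich plasma)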;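 active = mean replicate score, as percent of positive control, at or above 50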
SENP6 block = SENP6 protease inhibition | actives 1.8% (n = 330,000) | Recombinant SENP6 catalytic domain, aminoluciferin luminescence | inhibition, % at 10 µM | Q9GZR1;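 active = inhibition above about 50% at the single tested dose, limit read from the data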;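 also: plate controls were DMSO wells with enzyme for no effect and DMSO wells lacking enzyme for full effect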
Target sequence (Q9GZR1 628-1112 limits assumed): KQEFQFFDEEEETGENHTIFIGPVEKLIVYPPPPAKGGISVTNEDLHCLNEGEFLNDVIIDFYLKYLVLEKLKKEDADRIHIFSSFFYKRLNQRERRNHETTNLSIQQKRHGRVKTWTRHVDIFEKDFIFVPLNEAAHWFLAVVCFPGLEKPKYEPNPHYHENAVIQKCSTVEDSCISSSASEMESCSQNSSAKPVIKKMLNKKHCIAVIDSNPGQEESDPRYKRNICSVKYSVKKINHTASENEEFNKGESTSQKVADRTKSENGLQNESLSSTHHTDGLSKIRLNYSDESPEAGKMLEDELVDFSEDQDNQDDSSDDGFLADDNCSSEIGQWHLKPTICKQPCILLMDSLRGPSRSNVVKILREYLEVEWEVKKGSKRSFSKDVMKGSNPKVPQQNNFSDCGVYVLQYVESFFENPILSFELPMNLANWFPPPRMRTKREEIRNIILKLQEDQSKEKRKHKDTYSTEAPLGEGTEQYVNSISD
SENP7 inh = inhibitors of human SENP7 protease; recombinant SENP7, Z-RLRGG-aminoluciferin luminescence, 40 min; actives 1.5% (n = 330,000); inhibition, % at 5 µM;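 active = inhibition above about 50% at the single test dose, limit read from the data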;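 also: plate controls were DMSO with enzyme for no effect and no enzyme buffer wells for full effect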
SENP8 block-2 = inhibitors of human SENP8 protease. actives 0.64% (n = 360,000). inhibition, % at 20 µM. recombinant SENP8, Nedd8 substrate fluorescence; in the data active = inhibition mostly above about 40%, no sharp cut-off; inactive = mostly below about 27%
SENP8 inh conf = confirmation of human SENP8 protease inhibitors; shares compounds with SENP8 block-2; purified SENP8, Nedd8-AMC/pro-Nedd8 cleavage fluorescence, 30 min; inhibition, % at 25 µM; actives 15% (n = 1,400); in the data active = inhibition mostly above about 39%, no sharp cut-off; inactive = mostly below about 34%
An asterisk follows results filed as active; x = no result shown.

SMILES | SENP8 block-1 | Platelet DG rel | SENP6 block | SENP7 inh | SENP8 block-2 | SENP8 inh conf
COc1ccc(NC(=O)c2cc3ccccc3cc2OC)cc1OC | -2 | 4 | 2 | 0 | 6 | x
COc1ccc(C(=O)OCC(O)COC(=O)c2ccc(OC)cc2)cc1 | 2 | 8 | 5 | 7 | 8 | x
Cc1ccc(C)c(Oc2cc(NN3CCCCC3)c([N+](=O)[O-])cc2[N+](=O)[O-])c1 | 0 | -5 | -8 | 8 | 42* | 18
O=C(CNc1cccc([N+](=O)[O-])c1)N/N=C/c1ccc([N+](=O)[O-])o1 | 8 | -1 | 2 | 4 | 40* | 23
CC1CN(C(=O)c2ccc(Cl)c(S(=O)(=O)NCc3ccco3)c2)CC(C)O1 (configuration not stated) | 0 | x | -4 | -7 | 3 | x
Nc1c(Br)cc(Br)c2c1[nH]c(=O)c1ccccc12 | x | x | x | x | 73* | 12
O=C(CNC(=O)c1cccs1)NCC(=O)OCC(=O)c1ccccc1 | -6 | -4 | -13 | 1 | 10 | x
COC(=O)[C@]12CCCCC=C1N(Cc1ccc(Cl)cc1Cl)C(=O)[C@H](CC(=O)N1CCOCC1)C2 | x | x | x | x | 17 | x
Cc1ccccc1-c1cnc(C(O)c2ccc(-c3ccccc3)cc2)[nH]1 (configuration not stated) | x | x | x | x | 41* | 20
CC(C)(C)c1ccc(NC(=O)N2CCN(c3ccc([N+](=O)[O-])cn3)CC2)cc1 | 3 | 3 | -3 | 6 | -10 | x
Cc1[nH]nc(N2CCCCC2)c1[N+](=O)[O-] | 1 | -3 | -5 | 5 | 44* | 6
O=C(CC(c1ccccc1)c1ccccc1)NCc1cccnc1 | 1 | 0 | -1 | 0 | 41* | 13
O=C1c2cc([N+](=O)[O-])cc3cc([N+](=O)[O-])cc(c23)C(=O)N1c1ccccn1 | x | 5 | x | x | 43* | 35
Cc1ccccc1Nc1cccc2nonc12 | -6 | -2 | 1 | 2 | 45* | 34
CCC(C(=O)Nc1ccc2c(c1)OCCO2)n1c(=O)[nH]c2ccccc2c1=O (configuration not stated) | 6 | -4 | 5 | -7 | 20 | x
CCOc1ccc(N2C(=O)CC(n3nc(C)cc3C)C2=O)cc1 (configuration not stated) | -4 | 13 | -25 | -2 | 45* | 5
CCN(CC)c1ccc(N=Cc2ccccc2[N+](=O)[O-])cc1 | -7 | 5 | 28 | 7 | 66* | 31
CCC(C)NC(=O)C(=O)NCc1ccccn1 (configuration not stated) | -5 | 10 | -4 | 6 | 5 | x
COc1ccc2nc(NCCCO)[nH]c2c1 | -7 | -1 | -4 | 8 | 12 | x
CCC(=O)Nc1ccc(NC(=O)c2cc3ccccc3o2)cc1 | -6 | x | -16 | 7 | 19 | x
CC1CCCN(c2cc(N(C)CCO)c([N+](=O)[O-])c3nonc23)C1 (configuration not stated) | 1 | 7 | -6 | 1 | 49* | 1
COc1ccccc1C(=O)NCCOc1ccc(C(C)(C)C)cc1 | -2 | 9 | 5 | 2 | -4 | x
Cc1ccc(SCCC(=O)Nc2ccccc2C(=O)NC(C)C)cc1 | -13 | -13 | -6 | -11 | -28 | x
O=C(Nc1cccc(/C=C/c2nc3ccccc3c(=O)[nH]2)c1)c1ccccc1Cl | -8 | -1 | 1 | 37 | -105 | x
COc1ccc(Br)cc1C1CC(=O)N2CN(Cc3ccccc3)CSC2=C1C#N (configuration not stated) | 31 | 2 | 16 | 19 | 68* | 1
SMILES | SENP8 block-1 | Platelet DG rel | SENP6 block | SENP7 inh | SENP8 block-2 | SENP8 inh conf
COc1c(O)cc(O)c2c(=O)cc(-c3ccccc3)oc12 | 4 | x | 8 | -3 | 69* | 21
CC1CC(=O)NN=C1c1cccs1 (configuration not stated) | 1 | 36 | 12 | -3 | 14 | x
CC(Nc1ccc(Br)cc1)C(=O)N/N=C/c1ccccc1OCc1ccccc1 (configuration not stated) | -13 | 2 | -3 | -7 | 46* | 22
Cc1ccc(S(=O)(=O)N2CCC(NC(=O)C3CCCCC3)CC2)cc1 | -3 | 1 | -14 | -13 | 5 | x
Cc1cc(C)nc(CCNC(=O)c2cc(COc3ccccc3)on2)n1 | -8 | -8 | -14 | -6 | 0 | x
Cc1nc2ccccc2c(=O)n1/N=C/c1ccccc1O | 0 | 14 | 12 | -1 | -10 | x
COC(=O)C1CC2(C(=O)OC)CC(C(=O)OC)(CC(C(=O)OC)C2=O)C1=O (configuration not stated) | x | x | x | x | -1 | x
CC(Sc1ccsc1[N+](=O)[O-])C(=O)N1CCN(c2ccccn2)CC1 (configuration not stated) | -5 | -8 | -8 | -2 | 4 | x
CCOc1cc(C(c2c(C)[nH][nH]c2=O)c2c(C)[nH][nH]c2=O)ccc1O | 6 | 4 | -4 | 9 | 47* | 53*
O=C(CNC(=O)c1ccccc1F)N/N=C/c1cccs1 | -11 | -3 | -28 | -5 | 42* | 11
Cc1ccsc1CNC1C2CC3CC(C2)CC1C3 (configuration not stated) | -3 | -12 | -2 | -12 | 9 | x
Cc1cc(C)c(NC(=O)CNC(=O)c2ccccc2OCc2c(C)noc2C)c(C)c1 | 4 | 3 | -4 | 2 | 6 | x
CCn1c(CNc2ccc(OC)cc2)nnc1SCC(=O)N1CCCc2ccccc21 | -8 | -3 | -12 | 0 | 34 | x
CCc1ccccc1Oc1nc(NCCOC)nc2cc(-c3ccccc3)sc12 | x | x | x | x | -273 | x
CCOC(=O)N1CCN(C(=O)c2ccc(CS(=O)Cc3ccc(C)cc3)o2)CC1 (configuration not stated) | 6 | 4 | 20 | 6 | 7 | x
c1cc(CCCc2ccncc2)ccn1 | 4 | x | -11 | -5 | 18 | x
Cc1ccccc1C(=O)Nc1ccc(-c2nnc(SC(C)C(=O)O)n2C)cc1 (configuration not stated) | -4 | 4 | -13 | -11 | 41* | 16
O=C(COC(=O)c1ccc([N+](=O)[O-])o1)NCc1ccc(F)cc1 | -3 | x | 6 | 4 | 43* | 78*
CC1=CC(=C(C#N)c2nc3ccccc3s2)C=C(C)N1Cc1ccco1 | 16 | -4 | 38 | 2 | 59* | 18
Cc1ccc(NC(=O)COC(=O)C2(C)CC2(Cl)Cl)cc1S(=O)(=O)N1CCOCC1 (configuration not stated) | 18 | x | -7 | -7 | -1 | x
Cc1ccc(/C(N)=N/OC(=O)CCC2CCCCC2)cc1 | -9 | -6 | -13 | 1 | 8 | x
CCCN(C(=O)CSc1nnc2ccccn12)C1CCS(=O)(=O)C1 (configuration not stated) | -1 | x | -10 | 2 | -40 | x
CC(=O)NS(=O)(=O)c1ccc(Nc2ccc([N+](=O)[O-])c3nonc23)cc1 | 0 | -3 | 6 | 4 | 24* | 26
O=C(CN1CCN(C(=O)N2CCOCC2)CC1)Nc1ccc(Br)cc1 | -7 | 2 | -12 | 4 | 41* | 12
